Records with an inconclusive call do not appear. Calls of active or inactive are those of the source. Calls follow the shape of the dose curve; as a rule, active = well fitted curve in the direction sought with a large enough effect; inconclusive = small, poorly fitted or top-dose-only effect, or another doubt; inactive = no such curve, though single readings can be large; an effect the other way counts as inactive or inconclusive.

Test [1] addresses Glutathione peroxidase 1 (Homo sapiens) (UniProt P07203). As to the kind of experiment: Primary qHTS Assay for Inhibitors of Recombinant Selenoprotein Glutathione Peroxidase 1 (GPX1) (AID 1845191). Also: nearly all actives have a fitted effect of over 65% in size. In short, it runs like this: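 GR-coupled readout: NADPH consumption tracked by fluorescence, ex 340/em 450 nm, at t=0 and after 15 min at RT. Final mix 10 nM GPX1, 1 mM GSH, 0.5 mM CHP, 0.5 mM NADPH, 100 nM GR, 0.01% BSA, following 30 min enzyme–compound preincubation.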
On the technique in general: qHTS replaces the single test concentration by a dilution series.

Test [2] concerns the target Phospholipid hydroperoxide glutathione peroxidase GPX4 (Homo sapiens) (UniProt P36969). The test is described as follows: Primary qHTS Assay for Inhibitors of Recombinant Selenoprotein Glutathione Peroxidase 4 (GPX4) (AID 1845192). Also: nearly all actives have a fitted effect of over 65% in size. Also: potency is read from the fitted curve at half-maximal effect. In outline: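 Steps: GPX4 plus compound, 30 min RT; add GR/GSH/NADPH master mix; start with cumene hydroperoxide; read 340/450 nm fluorescence at 0 and 15 min. Finals were 200 nM GPX4, 1 mM GSH, 0.5 mM CHP, 0.5 mM NADPH, 100 nM GR.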

Test [3] has as its target Luciferin 4-monooxygenase (Photinus pyralis) (UniProt P08659). The test is described as follows: Primary firefly luciferase (FLuc) qHTS assay for identification of artifact compounds. (AID 1845220). Also: nearly all actives have a fitted effect of over 60% in size. In outline: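 Titrated compounds were incubated 15 min at RT, protected from light, with luciferin and ATP at 10 uM; reaction started with 10 nM FLuc, luminescence imaged at 5 min, and concentration-response fitted by Hill equation.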

Test [4] in a line: Primary fluorescence-based thiol-reactive (MSTI) qHTS assay for identification of artifact compounds. (AID 1845221).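 Also: series mostly up to about 54 µM; thiol-reactive compounds lower the probe fluorescence signal; nearly all actives have a fitted effect of over 65% in size.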 In short, it runs like this:
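A multi-concentration qHTS design tested compounds against 4 uM MSTI, pH 7.4 phosphate-buffered saline. Plates were protected from light for 1 h at room temperature before imaging fluorescence.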

The subject of test [5] is Nanoluciferase (engineered Oplophorus gracilirostris luciferase). The test is described as follows: Primary Nanoluciferase (NLuc) qHTS assay for identification of artifact compounds. (AID 1845222). Also: potency is read from the fitted curve at half-maximal effect. In short, it runs like this: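 qHTS format, against NLuc in S16 cell-conditioned medium. Nano-Glo substrate 1:100 was added after 15 min at room temperature. Luminescence was taken after a further 5 min.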

The nature of test [6]: Quantitative High-Throughput drug screen in 47 multiple myeloma cell lines against the NCATS MIPE library collection: Delta47_JCRB cell viability assay (AID 1918925; also: nearly all actives have a fitted effect of over 45% in size; also: potency is read from the fitted curve at half-maximal effect). In outline:
(§1)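 Approved and investigational drugs from MIPE 4.0 were added by pin tool to 500 cells per well. After 48 hours at 37C, ATP-based CellTiter-Glo luminescence indicated remaining viability.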

Test [7] in a line: Quantitative High-Throughput drug screen in 47 multiple myeloma cell lines against the NCATS MIPE library collection: EJM_DSMZ cell viability assay (AID 1918926; also: nearly all actives have a fitted effect of over 30% in size; also: potency is read from the fitted curve at half-maximal effect). In short, it runs like this: as §1
Test [8] can be described thus: Quantitative High-Throughput drug screen in 47 multiple myeloma cell lines against the NCATS MIPE library collection: AMO1_DSMZ cell viability assay (AID 1918927; also: nearly all actives have a fitted effect of over 30% in size; also: potency is read from the fitted curve at half-maximal effect). In outline: as §1
The nature of test [9]: Quantitative High-Throughput drug screen in 47 multiple myeloma cell lines against the NCATS MIPE library collection: ARP1_JJKsccF8 cell viability assay (AID 1918928; also: nearly all actives have a fitted effect of over 40% in size; also: potency is read from the fitted curve at half-maximal effect). In short, it runs like this:
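CellTiter-Glo luminescence after 48 h exposure gives viability, scaled between DMSO-only (100%) and media-only (0%) controls. Library compounds are pinned onto 500 myeloma cells per well, incubated at 37C with 5% CO2.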

A short description of test [10]: Quantitative High-Throughput drug screen in 47 multiple myeloma cell lines against the NCATS MIPE library collection: Karpas620_DSMZ cell viability assay (AID 1918959). Also: nearly all actives have a fitted effect of over 30% in size. Also: potency is read from the fitted curve at half-maximal effect. In outline:
(§2)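 We plated 500 myeloma cells per well, pinned in MIPE 4.0 compounds, and incubated for 48 hours at 37C. ATP was then quantified with CellTiter-Glo, with DMSO and media-only wells defining 100% and 0%.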

Test [11] can be described thus: Primary redox qHTS assay for identification of artifact compounds. (AID 1845223). In outline:
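Redox-cycling detection via DTT (250 uM final) oxidation coupled to Amplex Red (25 uM)/HRP (250 mU/mL) in HBSS. 15 min preincubation plus 30 min after DTT, room temperature. Ex/Em 525/598 nm; 4-parameter Hill fit against DMSO and 10 uM DA3003.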

Test [12] is described as follows: Quantitative High-Throughput drug screen in 47 multiple myeloma cell lines against the NCATS MIPE library collection: FR4_PLB cell viability assay (AID 1918924; also: nearly all actives have a fitted effect of over 35% in size; also: potency is read from the fitted curve at half-maximal effect). In short, it runs like this:
as §2

A short description of test [13]: Quantitative High-Throughput drug screen in 47 multiple myeloma cell lines against the NCATS MIPE library collection: ARD_JJKsccE7 cell viability assay (AID 1918929; also: potency is read from the fitted curve at half-maximal effect). In outline: as §1

Sequence of Glutathione peroxidase 1 (Homo sapiens) (P07203 whole entry, looked up): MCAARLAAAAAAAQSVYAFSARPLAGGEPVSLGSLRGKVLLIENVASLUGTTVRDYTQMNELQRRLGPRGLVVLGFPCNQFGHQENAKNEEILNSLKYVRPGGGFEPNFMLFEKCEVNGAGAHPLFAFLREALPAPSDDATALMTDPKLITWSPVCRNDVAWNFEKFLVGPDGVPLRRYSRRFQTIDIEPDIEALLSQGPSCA
Sequence of Phospholipid hydroperoxide glutathione peroxidase GPX4 (Homo sapiens) (P36969 whole entry, looked up): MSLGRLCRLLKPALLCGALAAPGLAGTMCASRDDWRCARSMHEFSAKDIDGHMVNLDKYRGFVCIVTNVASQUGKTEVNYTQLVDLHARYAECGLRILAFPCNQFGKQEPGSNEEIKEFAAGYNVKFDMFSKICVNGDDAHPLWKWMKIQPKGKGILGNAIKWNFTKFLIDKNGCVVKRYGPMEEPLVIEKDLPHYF

As for `COC(=O)c1ccc2c(C(=Nc3ccc(N(C)C(=O)CN4CCN(C)CC4)cc3)c3ccccc3)c(O)[nH]c2c1`, the Potency result in test [1], in test [2], in [3], in test [4] and in [5] was “inactive” in each case. In addition, the Potency was 6.62 µM (active) in test [6], 3.72 µM (active) in [7], 4.69 µM (active) in test [8] and 23.5 µM (active) in test [9].

Take `CCCCCCCCCC(=O)N[C@@H](Cc1c[nH]c2ccccc12)C(=O)N[C@H](CC(N)=O)C(=O)N[C@@H](CC(=O)O)C(=O)N[C@@H]1C(=O)NCC(=O)N[C@@H](CCCN)C(=O)N[C@@H](CC(=O)O)C(=O)N[C@H](C)C(=O)N[C@@H](CC(=O)O)C(=O)NCC(=O)N[C@H](CO)C(=O)N[C@@H]([C@@H](C)CC(=O)O)C(=O)N[C@@H](CC(=O)c2ccccc2N)C(=O)O[C@@H]1C`: the Potency entry in [1], in [2], in test [3], in [4], in [5] and in test [6] was “inactive” throughout. The Potency result in [7], in [8], in [9] and in test [10] was “inactive” throughout.

Consider `COc1ccc2c(c1)CC[C@@H](CN(C)CC(=O)O)[C@H]2c1ccccc1`, for which the Potency entry in test [1], in [2], in [3], in test [4], in test [5] and in test [11] was “inactive” each time. Moreover, the Potency in test [12] was 1.05 µM (active); in test [8], 0.59 µM (active); in test [9], 3.32 µM (active); in test [13], 1.32 µM (active).

As for `COc1cc2c(Oc3ccc(-c4cnc(Nc5ccc(F)cc5)n(C)c4=O)cc3F)ccnc2cc1OCCCN1CCOCC1`, the Potency entry in [1], in test [2], in test [3], in test [4] and in test [5] was “inactive” throughout. In addition, the Potency in [12] was 14.8 µM (active); in test [6], 0.935 µM (active); in test [7], 18.7 µM (active); in test [8], 2.35 µM (active); in test [9] it was 8.33 µM (active); in test [10], 2.96 µM (active).

For `O=C(O)CCCc1c[nH]c2ccccc12`, the Potency result in test [1], in [2], in [3], in test [4], in test [5] and in [11] was “inactive” throughout. Besides, the Potency result in test [6], in [7], in test [13] and in test [10] was “inactive” in each case.

For the molecule `Cc1cnc(-c2cnc(NCCNc3ccc(C#N)cn3)nc2-c2ccc(Cl)cc2Cl)[nH]1`, the Potency result in test [1], in test [2], in test [3], in test [4], in test [13] and in test [10] was “inactive” in each case. Also, the Potency in [5] was 3.38 µM (active).

Take `CC(C)(O)c1cc2nc(-c3cnc(N)nc3)nc(N3CCOCC3)c2s1`: the Potency result in test [1], in [2], in test [3], in test [4], in test [5] and in test [11] was “inactive” each time. Also, the Potency in test [12] is 0.235 µM (active); in test [6] it was 0.0296 µM (active); in test [8] it was 0.0935 µM (active); in test [9], 0.0187 µM (active); in [13], 0.105 µM (active); in [10], 0.166 µM (active).

On to `CCCn1c(=O)c2[nH]c(-c3cnn(Cc4cccc(C(F)(F)F)c4)c3)nc2n(CC)c1=O`, for which the Potency entry in [1], in test [2], in test [3], in [4], in [5] and in test [11] was “inactive” throughout. The Potency entry in [6], in test [8] and in test [10] was “inactive” each time. The Potency in test [12] was 5.9 µM (active).

In the case of `CN(C)CC(C)(C)CNc1nn2c(-c3ccccc3)nnc2cc1C1CCC1`, the Potency entry in test [1], in [2], in test [3], in [4], in test [5] and in [11] was “inactive” each time. The Potency entry in [13] is “inactive”. The Potency in test [6] is 13.2 µM (active); in [8], 2.96 µM (active); in test [10], 14.8 µM (active).

In the case of `C1Cc2[nH]nc(-c3nn[nH]n3)c2C1`, the Potency result in [1], in test [2], in [3], in test [4], in test [5] and in test [11] was “inactive” in each case. Moreover, the Potency result in test [12], in [7], in [8] and in [10] was “inactive” in each case.

Consider `CCc1cc2c(cc1N1CCC(N3CCOCC3)CC1)C(C)(C)c1[nH]c3cc(C#N)ccc3c1C2=O`, for which the Potency result in test [1], in test [2], in test [3], in test [4] and in test [11] was “inactive” each time.

Regarding `Cc1cc(C(=O)N2CCN(c3cccc(Cl)c3)CC2)n(-c2ccccc2)n1`, the Potency entry in test [1], in test [2], in test [3], in test [4], in test [5] and in test [11] was “inactive” each time. The Potency in [12] was 0.148 µM (active); in test [6] it was 0.833 µM (active); in test [8] it was 0.0332 µM (active); in [9] it was 0.59 µM (active); in test [13] it was 0.264 µM (active); in test [10], 0.0296 µM (active).

As to `CC(C)c1noc(N2CCC(COc3ccc(-c4ccc(S(C)(=O)=O)cc4)nc3)CC2)n1`, the Potency entry in test [1], in [2], in [3], in [4], in [5] and in [11] was “inactive” each time. In addition, the Potency result in test [8], in [13] and in test [10] was “inactive” throughout. Moreover, the Potency in test [12] was 6.62 µM (active).

For the molecule `CC1(C)CCC(c2ccc(Cl)cc2)=C(CN2CCN(c3ccc(C(=O)NS(=O)(=O)c4ccc(N[C@H](CCN5CCOCC5)CSc5ccccc5)c(S(=O)(=O)C(F)(F)F)c4)cc3)CC2)C1`, the Potency entry in [1], in [3], in test [4], in [5] and in [11] was “inactive” throughout. Besides, the Potency is 10.1 µM (active) in test [2]; 7.43 µM (active) in [6]; 8.33 µM (active) in [7]; 3.72 µM (active) in test [8]; 13.2 µM (active) in test [9]; 2.64 µM (active) in test [13]. In addition, in test [10], the Potency is 0.0187 µM (active).

Consider `COc1cc2c(Oc3ccc(NC(=O)C4(C(=O)Nc5ccc(F)cc5)CC4)cc3F)ccnc2cc1OCCCN1CCOCC1`, for which the Potency result in test [1], in [2], in test [3], in test [4], in test [5] and in test [11] was “inactive” in each case. The Potency in test [12] was 14.8 µM (active); in test [6] it was 0.418 µM (active); in test [8], 5.26 µM (active); in test [13] it was 2.64 µM (active); in [10] it was 6.62 µM (active).

On to `COc1ccc(OC)c(-c2nnc3ccc(-c4ccc(OC)c(O[C@@H]5CCOC5)c4)nn23)c1`, for which the Potency entry in [1], in test [2], in [3], in test [4], in test [5] and in test [11] was “inactive” each time. Moreover, the Potency is 11.8 µM (active) in test [12]; 9.35 µM (active) in test [6]; 26.4 µM (active) in test [8]; 18.7 µM (active) in test [9]; 16.6 µM (active) in test [13]; 8.33 µM (active) in [10].

Take `CCCNC(=O)Nc1ccc(Oc2ncnc3cc(OC)c(OC)cc23)cc1Cl`: the Potency entry in [1], in [2], in test [3], in test [4], in [5] and in [11] was “inactive” each time. The Potency result in [6], in test [7], in test [8], in test [9] and in test [10] was “inactive” in each case.

Take `CNC(=O)c1ccc(-c2cnc3ncc(Cc4ccc5ncccc5c4)n3n2)cc1F`: the Potency entry in test [1], in test [2], in test [3], in test [4], in [5] and in test [11] was “inactive” each time. Moreover, the Potency result in test [8] is “inactive”.

Regarding `COc1ccc2c(OCc3nnc4ccc(-c5ccccc5)nn34)ccnc2c1`, the Potency result in [1], in [2], in [3], in test [4], in test [5] and in test [11] was “inactive” throughout. The Potency entry in test [12], in [6], in test [8], in test [9] and in [10] was “inactive” throughout.

Regarding `CCNC(=O)Nc1ccc2ncc(Nc3ccc(C)cc3)nc2n1`, the Potency entry in test [1], in [2], in test [3], in test [4], in test [5] and in test [11] was “inactive” each time. The Potency in test [6] was 3.32 µM (active); in [8], 2.35 µM (active); in test [13] it was 3.72 µM (active); in [10] it was 1.87 µM (active).

(Values after PubChem BioAssay (NCATS).)
